About 83,000 compounds went through this panel and 20% of them were active in at least one assay; those are over-represented in the sample as a whole.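 A percent growth of 40 corresponds to 60% growth inhibition; 0 means no net growth; -100 means all cells died. Active threshold: below 10.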 Unmarked numbers belong to inactive results. Calls of active or inactive are those of the source.

Test in all cases: NCI-60 one-dose screen, 48 h (100 = growth as untreated, 0 = no growth, -100 = all killed)
Settings in all cases: 10 µM

The subject of assay [1] is HT29 colon.
For assay [2], the system named is SNB-75 CNS.
Assay [3] has as its system SNB-19 CNS.
Assay [4] deals with U251 CNS.
The subject of assay [5] is PC-3 prostate.
Assay [6] deals with SK-MEL-5 melanoma.
Assay [7] concerns UACC-62 melanoma.
Assay [8] concerns LOX IMVI melanoma.
In assay [9] the test system is SK-MEL-28 melanoma.
Assay [10] deals with SK-MEL-2 melanoma.

As to `COc1ccc(-c2nnc(-c3c(-c4ccccc4)nc4ncccn34)o2)cc1OC`, the growth in assay [1] is 102%; in assay [2] it was 74.1%; in assay [3], 100%; in assay [4] it was 101%; in assay [5] it was 97.9%; in assay [6], 95.4%. The growth is 102% in assay [7], 102% in [8], 112% in assay [9] and 96.3% in assay [10].

Take `c1ccc(CNc2ncnc3scc(-c4cccs4)c23)nc1`: the growth in [1] was 91.2%; in [2], 64.6%; in assay [3] it was 67.2%; in assay [4], 75.7%; in [5] it was 58.6%; in [6], 14.8%. Also, the growth was 56% in [7], 74.2% in assay [8], 96.7% in [9] and 72.2% in [10].

With `CC(C)=CCc1cc(O)cc2c1OC(C=C(C)C)C1=C2C(=O)C2=C(NCCS2(=O)=O)C1=O` (stereo not given), the growth in assay [1] was -14.9% (active); in assay [2], 18.5%; in [3] it was -44.5% (active); in assay [4], -85% (active); in [5], 10%; in assay [6], -96.7% (active). Besides, the growth in assay [7] is -18.9% (active); in assay [8], -56.2% (active); in assay [9] it was -33.4% (active); in assay [10] it was -28.9% (active).

As to `Cc1ccc2oc3nc(C)c(C(=O)NCc4ccccc4)cc3c(=O)c2c1`, the growth was 95% in assay [1]; 88% in [2]; 83.2% in assay [3]; 79% in [4]; 93.5% in [5]; 76.9% in [6]. Besides, the growth was 25.6% in assay [7], 68.8% in [8], 78.1% in [9] and 8.63% (active) in assay [10].

Regarding `CSc1nn(-c2ccccc2)c2ncnc(Oc3ccccc3)c12`, the growth was 87.3% in [1]; 70.1% in assay [2]; 93.9% in assay [3]; 86% in [4]; 98% in assay [5]; 97% in assay [6]. The growth in assay [7] was 101%; in [8], 98.4%; in assay [9], 111%; in assay [10], 80.6%.

Turning to `O=C1/C(=C\c2ccccc2)CN(C(=O)c2ccccc2)C/C1=C\c1ccccc1`, the growth in [1] is -48.5% (active); in [2], 49.7%; in assay [3] it was 55.2%; in assay [4], -32.6% (active); in [5] it was 6.58% (active); in [6], -22.8% (active). For the same molecule, the growth in assay [7] was -1.94% (active); in assay [8], -80.3% (active); in assay [9], -7.74% (active); in assay [10], 58.6%.

Take `COc1cc(-c2cc(/C=C/C(=O)c3ccc(F)c(F)c3)[nH]n2)cc(OC)c1OC`: the growth is 53.7% in [1]; 56.7% in [2]; 67.8% in assay [3]; 41.5% in assay [4]; 11.7% in assay [5]; 75.6% in [6]. Moreover, the growth in assay [7] is 51.4%; in [8], 55.9%; in assay [9], 73.4%; in [10], 83.1%.

For `CC(=O)[C@H]1CC[C@H]2[C@@H]3CCC4=CC(=O)C=C[C@]4(C)[C@H]3CC[C@]12C`, the growth in assay [1] was 96.2%; in assay [2], 90.3%; in assay [3] it was 114%; in [4], 95.1%; in assay [5] it was 87.7%; in assay [6], 82.5%. For the same molecule, the growth is 80.3% in assay [7], 88.6% in [8], 109% in assay [9] and 102% in [10].

For the molecule `Nc1nc(Nc2ccccc2)n[nH]1`, the growth is 105% in [1]; 90.6% in [2]; 94.6% in assay [3]; 100% in assay [4]; 116% in [5]; 106% in assay [6]. Further, the growth was 90.7% in assay [7], 100% in assay [8], 109% in assay [9] and 103% in assay [10].

With `CCCCCCN1C(=O)C2=C(c3ccc(Cl)cc3)Nc3c(c(C)nn3-c3ccccc3)C2c2ccccc21` (stereo not given), the growth in assay [1] is 98.1%; in assay [2], 83.6%; in assay [3], 89.4%; in [4], 87.8%; in assay [5], 76.7%; in assay [6], 92.7%. For the same molecule, the growth is 94.8% in assay [7], 94.6% in assay [8], 96.4% in assay [9] and 91.1% in [10].

In the case of `COc1cc(-c2cc(/C=C/C(=O)c3ccc4c(c3)OCO4)[nH]n2)cc(OC)c1OC`, the growth in assay [1] was 43%; in [2] it was 69.7%; in assay [3] it was 66.5%; in [4], 43%; in assay [5], 59%; in [6], 95.9%. For the same molecule, the growth is 78.9% in [7], 42.8% in assay [8], 94.3% in assay [9] and 100% in assay [10].

`O=C(N/N=C/c1ccccc1O)C(O)(c1ccccc1)c1ccccc1`: the growth in [1] was 49.7%; in [2], 68.8%; in assay [3], 66%; in [4] it was 45.9%; in assay [5] it was 55.5%; in assay [6], 62.1%. Besides, the growth in [7] is 51.9%; in assay [8], 25.7%; in assay [9], 69.7%; in assay [10] it was 107%.

For `Nc1nc(N)c2c(ccc3nccc32)[nH]1`, the growth in assay [1] is 27%; in assay [2] it was 79.2%; in assay [3] it was 62.4%; in assay [4], 36%; in assay [5], 7.39% (active); in assay [6], 41.2%. For the same molecule, the growth in [7] is 47.2%; in assay [8] it was 23%; in [9], 83.4%; in [10] it was 57.6%.

With `CC(C)(Cl)CCC1=C(Cl)C(=O)c2ccccc2C1=O`, the growth in [1] is 115%; in [2] it was 30.7%; in assay [3], 89%; in assay [4], 49.9%; in [5], 32.8%; in [6] it was -34.8% (active). The growth is 2.45% (active) in assay [7], 20.6% in assay [8], 56.9% in [9] and 79.1% in assay [10].

The values above are taken from PubChem BioAssay (NCI).
